Experimental data reported in PubChem BioAssay (NCI).
This is part of a sample that, as a whole, favours compounds with a hit. Of some 83,000 tested, about 20% had one in any assay.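 Assay: single dose, 48 h. Readout: percent growth (0 = no net growth; negative = cell death). Active: <10.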 Unmarked numbers belong to inactive results. Active and inactive are the calls of the source.

Columns and labels:
Test in all cases: NCI-60 one-dose screen, 48 h (100 = growth as untreated, 0 = no growth, -100 = all killed)
Conditions in all cases: 10 µM unless noted
SR leukemia = system: SR leukemia
RPMI-8226 leukemia = system: RPMI-8226 leukemia
OVCAR-8 ovarian = system: OVCAR-8 ovarian
OVCAR-5 ovarian = system: OVCAR-5 ovarian
OVCAR-4 ovarian = system: OVCAR-4 ovarian
SK-OV-3 ovarian = system: SK-OV-3 ovarian
IGROV1 ovarian = system: IGROV1 ovarian
OVCAR-3 ovarian = system: OVCAR-3 ovarian
HS 578T breast = system: HS 578T breast
NCI/ADR-RES ovarian = system: NCI/ADR-RES ovarian

SMILES	growth (SR leukemia)	growth (RPMI-8226 leukemia)	growth (OVCAR-8 ovarian)	growth (OVCAR-5 ovarian)	growth (OVCAR-4 ovarian)	growth (SK-OV-3 ovarian)	growth (IGROV1 ovarian)	growth (OVCAR-3 ovarian)	growth (HS 578T breast)	growth (NCI/ADR-RES ovarian)
Cc1ccc(S(=O)(=O)c2nc(-c3ccccc3)oc2Sc2nc3ccccc3s2)cc1	15.5%	56.7%	60%	124%	55.5%	116%	80%	77.9%	101%	70.7%
N#Cc1c(Nc2ccc(N3CCOCC3)cc2)nc(SCC(=O)c2ccc(Br)cc2)nc1-c1ccccc1	101%	111%	101%	95.6%	105%	95%	107%	105%	105%	103%
CCN1C(=O)N(CC)C2C1NC(=S)N2/N=C/c1ccc(C(F)(F)F)cc1 (stereo not given)	28.4%	76.8%	86.8%	81.3%	72.7%	79%	60.6%	64.8%	66.2%	69.5%
COc1ccc(C(=O)Cn2c(C(=O)c3ccc(Cl)cc3)nc3ccccc32)cc1	26.9%	13%	69.9%	90.4%	62.4%	98.8%	39.7%	52%	47.2%	35.9%
COc1cc(/C=N/Nc2ccc(Br)cc2)cc(OC)c1OC	68.8%	58.4%	54.8%	68.4%	51%	85.2%	57.3%	63.3%	80%	57.2%
O=C(/C=C/c1ccc(Cl)cc1)c1cccc(OCCCOc2cccc(C(=O)/C=C/c3ccc(Cl)cc3)c2)c1	32.8%	-8.57% (active)	99.3%	113%	91.7%	100%	108%	95.4%	106%	105%
O=C(N=Nc1c(O)[nH]c2ccccc12)Nc1ccc(F)cc1	84.2%	91%	96.7%	90.4%	103%	80.5%	85.2%	102%	96.2%	104%
CN(C)c1ccc(-c2ccc3c(c2)c(-c2ccccc2)nc(=O)n3C)cn1	16.7%	2.69% (active)	54%	53.2%	74.6%	38.6%	49.1%	13.1%	41.2%	27.2%
Cc1ccc(Cl)cc1NC(=O)c1sc2nc3c(cc2c1N)C(=O)CCC3	68.9%	95.1%	90%	94.2%	90.1%	42.4%	75.7%	22.1%	60.9%	43.8%
COc1cc(Cl)c(C)cc1NC(=O)c1cc2ccccc2cc1O	8.6% (active)	7.23% (active)	11.9%	20%	20.7%	14.8%	11.9%	6.37% (active)	23.8%	0.336% (active)
O=C(Oc1ccc(CCl)cc1)c1ccccc1	-43.7% (active)	-50.2% (active)	-84.5% (active)	-85.2% (active)	-83.1% (active)	-100% (active)	-81.4% (active)	-97.3% (active)	-13.4% (active)	-63.7% (active)
CCN(CC)c1ccc(CNc2cc(C)nc3ccccc23)cc1	50.5%	41.7%	63.2%	73.2%	52%	78.3%	74.8%	63.7%	85.6%	47.7%
NC(=O)c1c(NC(=O)c2cccs2)sc2c1CCC(=O)C2	5.54% (active)	-13.6% (active)	21.2%	22.2%	-6.38% (active)	87.1%	29.7%	13%	35.1%	59.4%
COC(=O)CCC/C=C\C[C@H]1C=CC(=O)/C1=C/C[C@@H](O)C/C=C\CC(F)(F)F	4% (active)	-11.8% (active)	8.95% (active)	39%	34%	77.4%	12.1%	-3.96% (active)	41.9%	14%
Cc1ccc2c(=O)cc(C(=O)Nc3sc4c(c3C(=O)NCc3cccnc3)CCCC4)oc2c1C	89.8%	102%	98.4%	105%	105%	100%	100%	106%	91.7%	98.9%
COc1ccc(C2=CN3CC=CC3CC2=O)cc1 (stereo not given)	94.4%	104%	103%	110%	98.9%	102%	104%	102%	104%	103%
COc1ccc(/C=C2\CN(C(=O)C(Cl)Cl)C/C(=C\c3ccc(OC)cc3)C2=O)cc1	1.01% (active)	-14.3% (active)	19%	9.63% (active)	3.73% (active)	41.6%	-50.7% (active)	-75.3% (active)	17.8%	11.6%
COc1ccc(-c2nc(/C=C3\C(=O)N(C)c4ccccc43)c3ccccn23)cc1	-7.02% (active)	104%	58.6%	85.5%	47.2%	66.8%	69.7%	94.3%	41.3%	77.6%
Nc1nc(N)c2c(n1)NC(c1ccc(Cl)cc1)C1CCc3ccccc3C1=N2 (stereo not given)	33.1%	41.9%	70.7%	103%	39.2%	66.8%	77.2%	40.5%	80.9%	52.5%
COc1ccc2nc(Cl)c(/C=C3\CC(c4ccccc4)=NN(c4ccccc4)C3=O)cc2c1	76.6%	97.3%	41.8%	93.5%	37.4%	46.5%	50.7%	74.4%	32.9%	60.2%
OCCNCCNC(Cc1ccc(Cl)cc1)c1ccccc1 (stereo not given)	88.5%	81.3%	101%	63.6%	95.6%	81%	87.3%	94.5%	91.5%	92.2%

SMILES	growth (SR leukemia)	growth (RPMI-8226 leukemia)	growth (OVCAR-8 ovarian)	growth (OVCAR-5 ovarian)	growth (OVCAR-4 ovarian)	growth (SK-OV-3 ovarian)	growth (IGROV1 ovarian)	growth (OVCAR-3 ovarian)	growth (HS 578T breast)	growth (NCI/ADR-RES ovarian)
N#Cc1c(-c2ccccc2)nc(SCc2nnc(-c3ccc(Cl)cc3)o2)[nH]c1=O	105%	95.6%	93.6%	114%	106%	55.4%	103%	103%	93.8%	93.3%
CCOC(=O)C1=C(C)C(Cl)=N/C1=C\c1[nH]c(Cl)c(C)c1C(=O)OCC	86.3%	65.1%	99.1%	124%	95.4%	81.8%	112%	116%	103%	104%
Cc1ccc(/C=C/C(=O)Nc2ncc(Cc3ccc(F)cc3)s2)o1	18.9%	54.2%	77.6%	64.1%	85.4%	64.6%	54.1%	36.9%	49.2%	55.7%
COc1ccc(-c2cc(-c3ccccc3)nc(N3CCN(CCNc4ccnc5cc(Cl)ccc45)CC3)n2)cc1	7.06% (active)	-28.2% (active)	-81% (active)	48.2%	-27.6% (active)	112%	-74% (active)	7.81% (active)	66.4%	-63.2% (active)
CC1=C2[C@@H](CC1)[C@]1(C)O[C@@](C3CCCCC3)(C[C@H]1OC(=O)CO)[C@H]2OC(=O)/C=C/c1ccccc1	52.1%	58.5%	5.17% (active)	88.8%	92.9%	86%	85.1%	85%	-15.2% (active)	-2.43% (active)
O=C1c2cccc3cccc(c23)C(=O)N1C/C=C/c1ccc2c3c(cccc13)C(=O)N(CCO)C2=O	67.1%	74%	69.6%	79.2%	40.1%	72.3%	78.7%	87.9%	61.6%	80.2%
O=C1/C(=C2\SC(=S)N(C3CC3)C2=O)SC(=S)N1C1CC1	105%	102%	103%	98.5%	97.2%	109%	95.5%	107%	97.4%	102%
CC(=O)Oc1ccc(OC(C)=O)c2ccccc12	56.8%	6.57% (active)	48.8%	98.4%	-96.4% (active)	102%	68.5%	59.7%	109%	64.5%
Clc1ccccc1-c1cnn2cc(-c3ccccc3)cnc12	59.9%	87.1%	78.9%	79.6%	76.1%	83.9%	78.6%	90%	74.4%	83.7%
CN1CCN(C(=O)C(C)(C)c2ccc(C(=O)Nc3cn4cc(-c5ccncc5)ccc4n3)cc2)CC1	11.8%	10.7%	14.6%	18.3%	2.83% (active)	9.33% (active)	6.72% (active)	-37.4% (active)	-6.52% (active)	21.1%
O=C(Nc1ccc(Cl)cc1)Oc1c(Cl)c(Cl)c(Cl)c(Cl)c1Cl	93.6%	90.5%	99.9%	94.6%	88.6%	90%	85.9%	98.8%	87.8%	94%
CNC1=CC(=O)c2c(C(=O)OC)c(C)[n+]([O-])c(C)c2C1=O	95.5%	76.1%	35%	96.1%	26%	120%	70.2%	7.04% (active)	94.1%	70.6%
CCCCNC(=O)Oc1ccc(/C(=C(/C)Cc2ccc(OC)cc2)c2ccc(OCCN3CCCCCC3)cc2)cc1	-44.2% (active)	33.6%	89.9%	96%	84.4%	85.8%	92.3%	63.9%	82.1%	81.4%
CNC(C)[C@H]1CCC2C3CC=C4C(=O)[C@@H](NC(=O)C=C(C)C)CC[C@]4(C)C3CC[C@@]21C (stereo not given in full)	-49.7% (active)	-43.7% (active)	42.5%	66.3%	-13.3% (active)	46.4%	9.81% (active)	-14% (active)	10.2%	39.1%
S=c1nc2oc(-c3ccccc3)c(-c3ccccc3)c2c(/N=C\c2ccco2)[nH]1	86.3%	97.6%	97.4%	87.7%	93.6%	109%	101%	98.4%	81.9%	100%
CCOC(=O)c1cc(C(=O)c2cc(OC)c(OC)c(OC)c2)n2ccccc12	23.9%	23.2%	33.2%	71.5%	67.9%	22.3%	49.6%	-5.59% (active)	40.1%	10.7%
Cc1ccc(-c2nc(SCc3nc4cc(Cl)c(Cl)cc4[nH]3)[nH]c(=O)c2C#N)cc1	96.7%	115%	98.2%	101%	105%	96.2%	99.6%	99.9%	102%	111%
COc1cc(OC)c2sc(-c3ccc(-n4cncc4-c4cc(OC)c(OC)c(OC)c4)cc3)nc2c1	17.3%	27.3%	76.1%	81.3%	50.2%	88.8%	63.9%	35.1%	62.2%	60.6%
O=C1Nc2c(C(=O)O)cccc2/C1=N/c1n[nH]c(=S)s1	84.6%	87.7%	91%	98%	87.9%	85.7%	83%	99.1%	87%	101%
N#C/C(=C\c1ccc([N+](=O)[O-])cc1)n1nnc2cc(F)c(F)cc21	-0.476% (active)	-22.4% (active)	11.4%	21%	9.19% (active)	94.2%	-10.9% (active)	-40.1% (active)	58.4%	9.64% (active)
